Rows were chosen to be rich in hits. Some 8% of all compounds tested hit in one or more screens of this group.
VP16 counter = Gal4-VP16 reporter inhibition counter-screen; Drosophila S2 Gal4-VP16 UAS-luciferase, luminescence, 20 h; AID 2546; Potency, µM (series often up to 53.6 µM), without a hit: at the top dose activity, negative = inhibition, most hits filed as inhibitors; 3.5% of 310,000 active;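 note: Gal4-VP16 expression switched on by copper sulfate through the metallothionein promoter; potency is the fitted concentration of half-maximal effect; nearly all actives have a fitted effect of over 50% in size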
ELG1 repair inh = blocks ELG1-dependent DNA repair in HEK293T cells; HEK293T ELG1-luciferase reporter, luminescence, 16 h; DNA damage induced by 5-fluorouridine; Potency, µM (doses to about 46.1 µM), without a hit: top-dose activity change, negative = inhibition, most hits filed as inhibitors; 2.3% of 330,000 active; AID 504467; note: potency is the fitted concentration of half-maximal effect; nearly all actives have a fitted effect of over 55% in size
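Step one: seed 2,000 cells per well. Step two: pin-transfer compound or DMSO alongside 5-fluorouridine. Step three: incubate 16 hr, 37 °C, 5% CO2. Step four: add ONE-Glo, wait 30 min, read luminescence.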
FBPA coupling cs = inhibits coupling enzyme system, counter-screen for aldolase hits | AID 2472 | activity change, negative = inhibition, % at 58.2 µM, hits read low | coupling enzyme system counterscreen, AmpLite Red fluorescence | 0.67% of 290,000 active; in the data active = activity change below about -30%
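Fluorescence at 525 nm excitation and 598 nm emission measured inhibition of the coupled detection system without aldolase. Compounds (at 57.5 uM final) were preincubated 10 min at room temperature with coupling enzyme reagent before a 20 min substrate/AmpLite Red step.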
TSHR antag = blocks TSH signaling through the human TSH receptor. P16473. TSHR-expressing cells, TSH-stimulated cAMP HTRF, 2 h; active compounds read low. activity change, negative = inhibition, % at 11.5 µM. 0.2% of 330,000 active;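 active = activity change below a set negative limit, meaning inhibition stronger than a set level, cut at about -70% in these data; inconclusive = activity change between two set negative limits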
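Read-out is FRET at 665 nm (cryptate excitation 337 nm) from a cryptate-tagged anti-cAMP antibody, competed by cell cAMP against cAMP-d2. Compounds are tested on freshly harvested TSHR cells challenged with 4nM TSH (EC80) for 2 hours at 37 deg C.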
RORg inh = inhibitors of mouse ROR gamma transcriptional activity. P51450. Drosophila S2 Gal4-RORgamma UAS-luciferase reporter, 20 h. 5.4% of 310,000 active. Potency, µM (titrated, usually from 53.6 µM), for the others: at the highest dose activity change, negative = inhibition, most hits filed as inhibitors. AID 2551; note: potency is the fitted concentration of half-maximal effect; nearly all actives have a fitted effect of over 60% in size
Target sequence (P51450 whole entry, looked up, the tested form may be a part): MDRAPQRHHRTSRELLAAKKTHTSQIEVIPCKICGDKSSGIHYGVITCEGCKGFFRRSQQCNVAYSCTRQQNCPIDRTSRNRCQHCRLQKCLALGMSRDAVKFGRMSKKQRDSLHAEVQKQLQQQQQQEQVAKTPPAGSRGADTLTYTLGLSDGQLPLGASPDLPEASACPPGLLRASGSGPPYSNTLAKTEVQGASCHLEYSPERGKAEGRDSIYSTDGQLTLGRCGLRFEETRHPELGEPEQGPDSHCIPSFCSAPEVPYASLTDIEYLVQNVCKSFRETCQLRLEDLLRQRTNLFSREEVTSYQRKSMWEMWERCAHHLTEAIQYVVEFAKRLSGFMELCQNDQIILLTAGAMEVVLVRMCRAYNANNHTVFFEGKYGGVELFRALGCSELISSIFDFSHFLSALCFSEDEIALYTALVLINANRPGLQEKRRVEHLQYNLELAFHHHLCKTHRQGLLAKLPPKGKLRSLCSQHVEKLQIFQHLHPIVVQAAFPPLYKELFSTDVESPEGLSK
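Read-out: Photinus luciferase luminescence; inhibitors lower reporter signal. Insect Schneider cells with Gal4-ROR gamma fusion under metallothionein promoter, UAS reporter; 700 uM final copper sulfate induction, 20 hr, ambient temperature.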
* hit, by the source's call; [ ] = dose if it differs, or a comment. Unless noted, calls come from the whole dose curve; as a rule, active = well fitted curve in the direction sought with a large enough effect; inconclusive = small, poorly fitted or top-dose-only effect, or another doubt; inactive = no such curve, though single readings can be large; an effect the other way counts as inactive or inconclusive. % is set by controls: 0 for no effect and ±100 for the full control effect.

`CC(=O)Nc1ccc(NC(=O)CSc2nnc(NC(=O)c3ccc(Br)o3)s2)cc1` gave VP16 counter 11.2µM*, ELG1 repair inh 4.1%, TSHR antag 10.8 and RORg inh 3.16µM*.
`O=[N+]([O-])c1ccc(/C=N/NC2=NS(=O)(=O)c3ccccc32)cc1` gave VP16 counter 8.6%, ELG1 repair inh 29.6%, FBPA coupling cs -0.7, TSHR antag 2.1 and RORg inh -10.5%.
For Cc1ccccc1C(=O)Nc1nnc(SC(C)C)s1 the results were VP16 counter -0.4%, ELG1 repair inh inconclusive, FBPA coupling cs 1.8, TSHR antag 0.2 and RORg inh 2.51µM*.
For O=C(NC1CCSc2ccccc21)c1cc(S(=O)(=O)N2CCOCC2)ccc1Cl (stereo not given) the results were ELG1 repair inh -4.4% and TSHR antag 3.4.
For O=C(NCc1ccccn1)c1cccc(S(=O)(=O)Nc2ccccc2Cl)c1 the results were ELG1 repair inh -7.6% and TSHR antag 1.7.
`COc1ccc(C(=O)/C=C/c2ccc(OC(=O)c3cc(OC)c(OC)c(OC)c3)cc2)cc1` gave VP16 counter 7.08µM*, ELG1 repair inh -1.5%, FBPA coupling cs -0.7, TSHR antag -18.8 and RORg inh 1.78µM*.
Screening Cc1ccc(OCCN2CCN(c3ncnc4sc(C)c(C)c34)CC2)cc1 returned VP16 counter 3.55µM*, ELG1 repair inh inconclusive, FBPA coupling cs 2.0, TSHR antag -48.1 and RORg inh 8.91µM*.
Screening COc1ccc(NC(=O)C/C(C)=N/NC(=O)c2ccncc2)c([N+](=O)[O-])c1 returned VP16 counter -20.8%, ELG1 repair inh 8.2%, FBPA coupling cs -1.3, TSHR antag -3.4 and RORg inh 12.6µM*.
`COc1cc2c(C(=O)Nc3ccc4c(c3)OCO4)cn(CC(C)C)c(=O)c2cc1OC` gave VP16 counter -1.3%, ELG1 repair inh 9.2µM*, FBPA coupling cs -2.9, TSHR antag -3.1 and RORg inh -28.9%.
Screening COc1ccc(-c2cnnc(N/N=C/c3ccc(C)o3)n2)cc1 returned VP16 counter -9.4%, ELG1 repair inh 4.0%, FBPA coupling cs 6.1, TSHR antag -10.6 and RORg inh 5.01µM*.
`CCOc1ccc(NS(=O)(=O)c2ccc3c(c2)n(C)c(=O)n3C)cc1` gave VP16 counter -11.9%, ELG1 repair inh -21.8%, FBPA coupling cs 1.8, TSHR antag -1.0 and RORg inh 42.1%.
Screening Cc1ccc(-c2csc(C3C(N)=NC(S)=C(C#N)C34CCCCC4)n2)cc1 (stereo not given) returned VP16 counter inconclusive, ELG1 repair inh 4.0%, FBPA coupling cs 0.3, TSHR antag -6.0 and RORg inh 5.01µM*.
S=C(NCc1ccco1)Nc1cc(-c2ccccc2)[nH]n1 was read as VP16 counter inconclusive, ELG1 repair inh -12.5%, FBPA coupling cs 4.2, TSHR antag -5.1 and RORg inh 6.31µM*.
Cn1c2ccccc2c2cc(/C=C(\NC(=O)c3ccccc3)C(=O)O)ccc21 was read as VP16 counter -1.2%, ELG1 repair inh -9.7%, FBPA coupling cs 8.4, TSHR antag -10.8 and RORg inh -16.4%.
Screening Cc1ccc2cccc(N=Cc3c(C)[nH]n(-c4ccccc4)c3=O)c2n1 returned VP16 counter 1µM*, ELG1 repair inh -0.9%, FBPA coupling cs -6.2, TSHR antag -20.5 and RORg inh 1µM*.
`CCN(CC)CCNC(=O)c1cn(CC)c2cc(N3CCN(C(=O)c4ccco4)CC3)c(F)cc2c1=O` gave VP16 counter -5.5%, ELG1 repair inh inconclusive, FBPA coupling cs -1.0, TSHR antag -10.7 and RORg inh -0.7%.
Screening CC(C)[C@H](NC(=O)N1CCn2c1nc1ccccc12)C(=O)NCC1CCCO1 (stereo not given in full) returned VP16 counter 0.4%, ELG1 repair inh 5.3%, FBPA coupling cs -0.2, TSHR antag 3.9 and RORg inh 0.3%.
Cc1ccc(NC(=O)C(C)Sc2nc(-c3ccccc3)cc(=O)[nH]2)cc1 (stereo not given) was read as VP16 counter -15.0%, ELG1 repair inh 3.9%, FBPA coupling cs 3.2, TSHR antag 3.2 and RORg inh 4.2%.
For Cc1ccc(CN2CCC(n3nccc3NC(=O)CCOc3ccccc3)CC2)o1 the results were VP16 counter -17.0%, ELG1 repair inh -3.8%, FBPA coupling cs 1.3, TSHR antag 7.7 and RORg inh inconclusive.
For COc1ccc(N2C(=O)CC(Sc3nc4ccccc4s3)C2=O)cc1OC (stereo not given) the results were VP16 counter 5.62µM*, ELG1 repair inh 13.0%, FBPA coupling cs 5.7, TSHR antag -0.8 and RORg inh 6.31µM*.
`CCn1cc(C2=NC(C)(C)CO2)c2ccccc21` gave VP16 counter inconclusive, ELG1 repair inh inconclusive, FBPA coupling cs 0.3, TSHR antag -4.8 and RORg inh 20µM*.
O=C1C(CCCNC(=S)NCc2ccccc2)NC(=S)N1Cc1ccccc1 (stereo not given) was read as VP16 counter inconclusive, ELG1 repair inh -22.6%, FBPA coupling cs 0.4, TSHR antag 38.2 and RORg inh 22.4µM*.
CCN1CCCc2cc(CN(CCN3CCOCC3)C(=S)Nc3cccc(C)c3)ccc21 was read as VP16 counter -2.5%[10 µM], ELG1 repair inh -10.3%, FBPA coupling cs -1.5, TSHR antag -5.1 and RORg inh 6.31µM*.
For CNC(=O)c1[nH]cnc1C(=O)NCC(=O)OCc1ccccc1 the results were VP16 counter 0.0%, ELG1 repair inh -4.7%, FBPA coupling cs 2.0, TSHR antag -11.0 and RORg inh -27.9%.
`CCOc1ccccc1NC(=S)Nc1ccccc1F` gave VP16 counter inconclusive, ELG1 repair inh -3.7%, FBPA coupling cs -2.3, TSHR antag 1.8 and RORg inh 11.2µM*.
`C[C@H](NC(=O)C1CCN(S(=O)(=O)c2ccccc2)CC1)C(=O)NCc1ccco1` gave VP16 counter -5.6%, ELG1 repair inh 19.4%, TSHR antag 1.7 and RORg inh -12.7%.
Screening CCc1ccc(C(=O)NNC(=O)c2cccc(S(=O)(=O)N3CCN(C)CC3)c2)cc1 returned ELG1 repair inh 12.8% and TSHR antag -7.4.
CCC(C)NC(=O)CSc1nnc(-c2cc(OC)c(OC)c(OC)c2)c(-c2cc(OC)c(OC)c(OC)c2)n1 (stereo not given) was read as VP16 counter inconclusive, ELG1 repair inh inconclusive, FBPA coupling cs 1.5, TSHR antag 21.6 and RORg inh 2.82µM*.
Fc1ccc(CNC(=S)Nc2ccc(Cl)cc2Cl)cc1 was read as VP16 counter 5.62µM*, ELG1 repair inh -8.2%, FBPA coupling cs 3.0, TSHR antag 6.4 and RORg inh 3.98µM*.

Assay outcomes as filed in PubChem.
